The list is not random: actives were taken first. Their share in the collection is about 7.5%.
RORgamma inh: blocks mouse ROR gamma transcriptional activity; P51450; Drosophila S2 Gal4-RORgamma UAS-luciferase reporter, 20 h; Potency, µM (doses to about 53.6 µM), inactives show at the top dose activity change, negative = inhibition, actives largely listed as inhibitors; actives 5.4% (n = 310,000); AID 2551; further: potency means the concentration at half of the fitted maximal effect; nearly all actives have a fitted effect of over 60% in size
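Schneider cells (Drosophila), stable Gal4 DBD–ROR gamma + UAS-luc; 1 hr cmpd preincubation; Cu2+ induction 700 uM final; 20 hr ambient; luminescence.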
B2AR arrestin: agonists driving beta-arrestin recruitment to human beta2-adrenergic receptor | P07550 | beta-arrestin recruitment to beta2AR, cell-based reporter | Potency, µM (highest dose often 46.1 µM), for inactives: at the highest dose activation, usual class: activators | actives 0.02% (n = 330,000) | AID 492947;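 further: potency means the concentration at half of the fitted maximal effect; 0% = DMSO controls and full agonism = EC100 isoproterenol or metaproterenol; nearly all actives have a fitted effect of over 65% in size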
TSHR antag: human thyrotropin receptor antagonism. P16473. TSHR-expressing cells, TSH-stimulated cAMP HTRF, 2 h; hits give low values. activity change, negative = inhibition, % at 11.5 µM. actives 0.2% (n = 330,000). AID 504810;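 active means activity change below a set negative limit, meaning inhibition stronger than a set level, cut at about -70% in these data; inconclusive means activity change between two set negative limits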
Target sequence (P16473 whole entry, looked up): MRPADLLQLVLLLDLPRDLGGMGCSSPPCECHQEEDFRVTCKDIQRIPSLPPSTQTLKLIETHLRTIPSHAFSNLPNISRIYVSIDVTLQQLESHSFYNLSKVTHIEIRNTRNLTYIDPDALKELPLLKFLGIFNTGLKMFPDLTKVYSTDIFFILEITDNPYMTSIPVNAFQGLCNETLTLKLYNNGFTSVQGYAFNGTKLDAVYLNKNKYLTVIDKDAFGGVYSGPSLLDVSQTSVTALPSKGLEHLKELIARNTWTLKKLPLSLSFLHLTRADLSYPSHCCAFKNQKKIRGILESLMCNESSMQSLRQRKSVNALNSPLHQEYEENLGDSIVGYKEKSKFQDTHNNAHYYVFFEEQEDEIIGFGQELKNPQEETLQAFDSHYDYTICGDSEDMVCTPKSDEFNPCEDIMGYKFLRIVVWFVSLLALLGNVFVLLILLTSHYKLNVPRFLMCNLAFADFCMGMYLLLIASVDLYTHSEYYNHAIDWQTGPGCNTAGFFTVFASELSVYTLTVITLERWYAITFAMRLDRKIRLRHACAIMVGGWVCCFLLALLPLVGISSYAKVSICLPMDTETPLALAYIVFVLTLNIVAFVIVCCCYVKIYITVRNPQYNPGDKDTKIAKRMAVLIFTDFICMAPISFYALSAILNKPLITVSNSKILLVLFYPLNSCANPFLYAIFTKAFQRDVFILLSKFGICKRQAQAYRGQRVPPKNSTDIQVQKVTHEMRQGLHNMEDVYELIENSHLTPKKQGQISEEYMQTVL
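Cell-based HTRF cAMP assay; TSHR cells + compound, TSH EC80 (4nM final), 2 h, 37 deg C. Lysis with anti-cAMP cryptate and cAMP-d2, 30 min RT, read 665/620 nm.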
ELG1 repair inh: inhibitors of ELG1-dependent DNA repair in HEK293T cells; HEK293T ELG1-luciferase reporter, luminescence, 16 h; DNA damage induced by 5-fluorouridine; Potency, µM (series often up to 46.1 µM), without a hit: top-dose activity change, negative = inhibition, actives largely listed as inhibitors; actives 2.3% (n = 330,000); further: potency means the concentration at half of the fitted maximal effect; nearly all actives have a fitted effect of over 55% in size
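DMSO vehicle served as the neutral condition. Each well held 2,000 cells given 5-fluorouridine plus compound; after 16 hr at 37 °C/5% CO2, ONE-Glo was added and luciferase measured 30 min later.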
VP16 counter: Gal4-VP16 reporter inhibition counter-screen; Drosophila S2 Gal4-VP16 UAS-luciferase, luminescence, 20 h; Potency, µM (top dose mostly 53.6 µM), for inactives: top-dose activity, negative = inhibition, usual class: inhibitors; actives 3.5% (n = 310,000);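 further: Gal4-VP16 expression switched on by copper sulfate through the metallothionein promoter; potency means the concentration at half of the fitted maximal effect; nearly all actives have a fitted effect of over 50% in size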
Active calls of the source: *; u = inconclusive; x = no result given; [ ] = remark or other dose. Unless noted, the call rests on the fitted dose curve; in most records, active means well fitted curve in the direction sought with a large enough effect; inconclusive means small, poorly fitted or top-dose-only effect, or another doubt; inactive means no such curve, though single readings can be large; an effect the other way counts as inactive or inconclusive. Unless noted, on the % scale 0 is the no-effect control and ±100 the full control effect.

SMILES	RORgamma inh	B2AR arrestin	TSHR antag	ELG1 repair inh	VP16 counter
Cc1ccccc1N=Nc1c(C)[nH]n(C(N)=S)c1=O	0.4µM*	0%	-9	u	1µM*
CCOC(=O)CC(NS(=O)(=O)c1ccc2[nH]cc(C(=O)O)c(=O)c2c1)c1ccc(OCC)c(OC)c1 (centres undefined)	-26%	0%	2	8%	10%
CCOC(=O)CCN1C(=O)[C@H]2[C@H]3[C@H](O)[C@H](O)C/C(=N/OCc4ccccc4)[C@@H]3CC[C@@H]2C1=O	6%[10 µM]	x	x	x	4%[10 µM]
CSCCC(Nc1ncnc2ccc(Br)cc12)C(=O)O (centres undefined)	-13%	0%	8	0%	-5%
CC(Cc1n[nH]c(=S)o1)c1ccccc1 (centres undefined)	u	0%	-1	2%	-2%
COc1ccc(C(=O)N2CCC3(CCCN(Cc4ccc(C#N)cc4)C3)CC2)cc1	18%	x	x	x	-8%
N#C/C(=C(/O)CN1C(=O)c2ccccc2C1=O)c1nc2ccccc2[nH]1	11µM*	-1%	2	2%	u
COc1ccc(N2CCN(c3ncnc4c3[nH]c3ccccc34)CC2)cc1	u	x	x	x	7.1µM*
COc1ccc(C/C(C)=N/NS(=O)(=O)c2ccc(Br)cc2)cc1	10µM*	0%	6	u	u
Cc1cc(C)c(N(Cc2ccccc2)S(=O)(=O)c2ccc(OCCNC(=O)c3cc4ccccc4o3)cc2)c(C(=O)NO)c1	10µM*	x	x	x	u
Oc1c(CN2CCCCC2)cc(Br)c2cccnc12	4µM*	5%	12	u	1µM*
O=C(c1nsnc1-c1ccccc1O)N1CCCCC1	7%	0%	-4	3%	9%
COc1c2c(cc3c1C(CC(O)C(C)C)N(C)CC3)OCO2 (centres undefined)	-2%	x	x	x	-4%
Clc1ccc2c(N/N=C/c3cccnc3)ccnc2c1	u	0%	13	u	u
COc1ccccc1-c1nc2cc3ccccc3cc2nc1-c1ccccc1OC	-2%	-1%	2	21µM*	-8%
O=c1[nH]c(Cc2ccccn2)nc2scc(-c3ccc(Cl)cc3)c12	5.6µM*	0%	-2	u	u
CCNc1nc(NCC)nc(N/N=C/c2ccc(OC)cc2)n1	11µM*	0%	2	5%	-25%
COc1ccc(CN(C)C(=O)c2cccc(S(=O)(=O)N3CCc4ccccc43)c2)c(OC)c1	x	7%	28	u	x
CCOc1ccccc1Oc1cn[nH]c1-c1ccc(OCC(=O)NN)cc1O	0%	-1%	4	u	-3%
COCCN(C(=S)Nc1cc(C)cc(C)c1)C(C)c1cccs1 (centres undefined)	10µM*	-1%	13	-18%	22µM*
COc1ccc(CC(=O)NC2CC(C)(C)NC(C)(C)C2)cc1OC	-25%	-2%	8	-1%	-1%
CCN(CC)CCn1c(NC(=O)c2ccccc2O)nc2ccccc21	2.5µM*	-1%	2	10%	5µM*
COc1ccc(-c2nnc3n2N=C(c2c(OC)cccc2OC)CS3)cc1OC	-36%	x	x	x	-13%
CCCCc1c(C)nc2ccc(Br)cc2c1SCCC#N	u	0%	-2	18µM*	-13%
Cc1ccc(-c2n[nH]c(=S)n2/N=C/c2cccs2)cc1	5µM*	-1%	-16	18%	3.2µM*
SMILES	RORgamma inh	B2AR arrestin	TSHR antag	ELG1 repair inh	VP16 counter
Cc1cc(-c2ccccc2)oc(=O)c1NC(=O)c1ccccc1	29%	-1%	-2	0%	-11%
CC12CC[C@@H]3c4ccc(OS(=O)(=O)O)cc4CC[C@H]3C1CCC2=O (some centres undefined)	-14%[16.9 µM]	x	x	x	-9%[17 µM]
CCc1ccc(S(=O)(=O)/N=C2/C=C(Sc3ncn[nH]3)C(=O)c3ccccc32)cc1	13µM*	-1%	-13	21µM*	6.3µM*
CC(C)(C)OC(=O)[C@H](Cc1ccccc1)NC(=O)c1nc[nH]c1C(=O)NC1CCN(C(=O)OC(C)(C)C)CC1	5µM*	0%	-19	-19%	7.1µM*
C=CCC(C)(O)c1ccsc1 (centres undefined)	-10%	x	x	x	-3%
C[C@]12C=CC(=O)C=C1CC[C@@H]1[C@H]3C[C@@H](O)[C@](O)(C(=O)CO)[C@@]3(C)C[C@H](O)[C@]12F	2%[16.9 µM]	x	x	x	0%[17 µM]
COc1ccc(NC(=O)CSc2ccccc2)c(OC)c1	-23%	-1%	13	u	4%

Screens deposited in PubChem by National Center for Advancing Translational Sciences (NCATS).
